aDG glyco act: activators of alpha-DG glycosylation, primary screen, uHTS, Pro5-aDG cells, AlphaScreen. 360,000 tested, 0.22% active. AID 624168, 2012. alpha-DG glycosylation AlphaScreen (IIH6); 0% Pro5, 100% B10-LARGE cell signal. activation, % at 10 µM;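 active = activation of at least 8% versus controls, or a plate z-score of at least 8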;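 note: Pro5 are CHO cells carrying HIG-tagged alpha-DG that lacks glycosylation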
ADAM17 inh: ADAM17 inhibitors, primary screen, biochemical, QFRET | recombinant ADAM17, EDANS/DABCYL FRET peptide cleavage | inhibition, % at 6.95 µM | 370,000 tested, 0.83% active;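 active = inhibition above the mean of compounds lying between control limits plus 3 SD, set per campaign, cut at about 8.5% in these data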;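 note: 0% = DMSO-only wells as the low control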
ADAM10 inh: human ADAM10 inhibitors, primary screen, biochemical, QFRET, HTS; Disintegrin and metalloproteinase domain-containing protein 10 (Homo sapiens), O14672; recombinant ADAM10, EDANS/DABCYL FRET peptide cleavage, 3 h; inhibition, % at 7 µM; 370,000 tested, 0.62% active; AID 720582, 2013;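 active = inhibition above a per-campaign cutoff equal to the mean of compounds falling between control-based bounds plus 3 SD, cut at about 20% in these data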;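 note: 0% = DMSO wells while the 100% control is not disclosed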
GRIN3A LBD mod: binders of NR3A ligand-binding domain, primary screen, biophysical, differential scanning fluorimetry, uHTS. Glutamate receptor ionotropic, NMDA 3A (GRIN3A) ligand-binding domain. NR3A LBD differential scanning fluorimetry, Tm shift; 0% = protein alone, 100% = glycine-bound protein. Tm shift relative to glycine control, % at 25 µM. 340,000 tested, 2.5% active;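 active = melting temperature shift of at least 10% of the positive control shift, at one fixed dose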
FAS-TE inh: FAS thioesterase domain inhibitors, primary screen, biochemical, fluorescence intensity, uHTS. inhibition, % at 15 µM. 360,000 tested, 0.67% active. Fatty acid synthase (Homo sapiens), P49327. recombinant FAS-TE, OMFH fluorogenic substrate, fluorescence endpoint;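 active = compounds whose normalised, plate-corrected inhibition of enzyme fluorescence in the single-dose primary screen is 50% or more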;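 note: 0% = DMSO with enzyme and 100% = substrate without enzyme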
ADAM10 confirm: human ADAM10 inhibitors, confirmation, biochemical, QFRET, triplicate | shares compounds with ADAM10 inh | ADAM10 QFRET peptide cleavage, EDANS fluorescence | inhibition, % at 6.95 µM | 2,100 tested, 1% active | AID 743208, 2013;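 active = inhibition above about 20% chosen separately for each screening run, limit read from the data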;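 note: 0% = DMSO wells and 100% = marimastat wells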
ADAM17 counter: ADAM17 inhibitors, counter-screen for ADAM10 exosite inhibitor project, biochemical, QFRET, high throughput | inhibition, % at 6.95 µM | ADAM17 QFRET peptide cleavage, EDANS fluorescence | shares compounds with ADAM10 inh | 2,100 tested, 0.5% active | AID 743214, 2013;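 active = mean triplicate inhibition above the solvent-only control wells' mean plus 3 SD, cut at about 12% in these data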;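 note: 0% = DMSO wells and 100% = marimastat wells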
An asterisk follows results filed as active; · = not tested or not shown. This is a sample that favours compounds with a hit; in the whole collection about 4% have one here.

SMILES	aDG glyco act	ADAM17 inh	ADAM10 inh	GRIN3A LBD mod	FAS-TE inh	ADAM10 confirm	ADAM17 counter
Nc1ccc2c(c1)Nc1ccccc1CC2	0.4	3.7	23.6*	-1.9	-2.5	0.5	0.5
Cc1ccc(S(=O)(=O)Nc2cccc(C(=O)N3CCN(c4ccccc4O)CC3)c2)cc1F	-0.3	3.1	20.0*	-3.1	4.7	-1.3	0.9
C[C@H](CCC(=O)O)[C@H]1CC[C@H]2[C@@H]3CC[C@@H]4C[C@H](O)CC[C@]4(C)[C@H]3C[C@H](O)[C@]12C	0.0	-0.9	-2.3	-1.1	-2.1	·	·
CCCCNC(=O)c1c(CSc2ccc(Cl)cc2)noc1C(=O)NCc1ccccc1	0.3	-2.5	11.0	-0.8	24.5	·	·
CCN(C[C@H]1N[C@@](C)(C(=O)OC)[C@H]2C(=O)N(Cc3ccccc3)C(=O)[C@@H]12)C(=O)c1ccccc1	0.0	-1.9	-10.4	0.9	-15.2	·	·
C[C@@H]1CN([C@@H](C)CO)S(=O)(=O)c2ccc(Br)cc2O[C@H]1CN(C)Cc1ccccc1F	0.2	4.9	14.0	·	30.2	·	·
CC(=O)c1ccc(NC(=S)NC(C)c2ccc(Cl)cc2Cl)cc1 (stereo not given)	2.2	8.0	23.9*	22.2*	39.8	4.2	1.2
Cn1c(=O)[nH]c(=O)c2c1nc(N1CCCC1)n2CCCSc1nnnn1-c1ccccc1	0.0	2.0	2.1	0.8	-5.8	·	·
CCOC(=O)C1(C(=O)OCC)Cc2c([nH]c3ccccc23)[C@]2(N1)C(=O)N(C)c1ccc(Br)cc12	·	12.3*	25.3*	·	·	5.3	2.1
O=C1/C(=C/c2ccccn2)SC(=S)N1c1cccc(O)c1	0.1	-1.1	14.3	3.0	-4.7	·	·
O=C(NN=Cc1ccc(O)cc1)c1ccccc1NS(=O)(=O)c1cccs1	0.0	-1.3	-13.8	1.2	-5.0	·	·
Cc1ccc(/C=N/NC(=O)CSc2nnc(-c3ccccc3)n2-c2ccc(Cl)cc2)o1	0.4	7.8	26.5*	-12.7	1.3	2.4	1.3
Fc1cccc2sc(Nc3nc4cc5c(cc4s3)OCO5)nc12	1.1	-86.0	-204.3	5.3	8.8	·	·
COc1ccccc1C(=O)Nc1ccc(C)cc1C(=O)c1ccccc1	-0.1	7.4	21.5*	0.8	18.8	0.9	1.2
CC(=O)c1cc2c(cc1NC(=O)CN1CCC(Cc3ccccc3)CC1)OCO2	0.3	-4.1	-1.0	0.7	20.8	·	·
Cc1ccc(C)c(S(=O)(=O)N2CCC(c3nc4c(nnn4Cc4ccc5c(c4)OCCO5)c(=O)[nH]3)CC2)c1	-0.3	5.0	23.8*	3.9	69.7*	11.4	3.1
COc1ccc(C(=O)CN2C(=O)NC3(CCCCCC3)C2=O)c(OC)c1	-0.2	-3.3	-1.7	2.0	-2.2	·	·
O=C1NC[C@H](c2ccccc2)OC(=O)[C@@H](Cc2ccc(F)cc2)CC/C=C/C[C@@H]1CC(=O)N(CCO)Cc1ccccc1	0.1	5.6	22.9*	-2.9	13.1	0.1	2.1
N#CCC(=N)N1CCN(c2ccccc2)CC1	0.0	-8.3	3.3	1.5	-2.0	·	·
N#C/C(=C(/O)COC(=O)CSc1ccc(Cl)cc1)c1nc2ccccc2[nH]1	1.2	-1.6	-4.1	-3.7	-6.3	·	·
O=S(=O)(NCC(Nc1ccc(Cl)cc1)c1ccccc1)c1ccc(Cl)cc1 (stereo not given)	0.6	6.9	22.7*	27.6*	30.4	12.4	4.5
CCOc1ccc(NC(=O)COC(=O)c2c[nH]c3ccccc23)cc1	0.1	-1.8	-2.0	·	-13.1	·	·

Screens (PubChem BioAssay)
